# Laboratory results taken from the supplement of paper PMC12282887.
# ± gives the standard deviation of the averaged measurements.
# How the values were obtained:
# Experiment in all cases: promoter activity interaction Z-score (Lux/OD deviation from empty-vector control); higher = stronger promoter induction by the compound
# [1] = test system: E. coli BW25113 acrABp lux reporter
# How it was run: (§1)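 Every compound was given at four 1:2 dilutions, in biological duplicates, to E. coli BW25113 carrying low-copy luxCDABE promoter reporters in wild-type or single-gene deletion backgrounds. Growth in 40 µl LB Lennox in 384-well plates at 37°C was followed by OD600 and luminescence readings every 30 min for 12 h, integrated over 0–8 h for wild type and 1–9 h for deletion strains, with wells below 10% of the median growth value excluded. Scores are Z-transformed residuals of growth-normalised luminescence fitted against a control.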
# [2] = test system: E. coli BW25113 marRABp lux reporter
# How it was run: as §1
# [3] = test system: E. coli BW25113 micFp lux reporter
# How it was run: as §1
# [4] = test system: E. coli BW25113 ompFp lux reporter
# How it was run: as §1
# [5] = test system: E. coli BW25113 robp lux reporter
# How it was run: as §1
# [6] = test system: E. coli BW25113 soxSp lux reporter
# How it was run: as §1
# [7] = test system: E. coli BW25113 tolCp lux reporter
# How it was run: as §1
# [8] = 0.12 µg/ml, genetic background: wild type
# [9] = 0.12 µg/ml, genetic background: ΔmarA
# [10] = 0.12 µg/ml, genetic background: Δrob
# [11] = 0.12 µg/ml, genetic background: ΔsoxS
# [12] = 0.23 µg/ml, genetic background: wild type
# [13] = 0.23 µg/ml, genetic background: ΔmarA
# [14] = 0.23 µg/ml, genetic background: Δrob
# [15] = 0.23 µg/ml, genetic background: ΔsoxS
# [16] = 0.47 µg/ml, genetic background: wild type
# [17] = 0.47 µg/ml, genetic background: ΔmarA
# [18] = 0.47 µg/ml, genetic background: Δrob
# [19] = 0.47 µg/ml, genetic background: ΔsoxS
# [20] = 0.94 µg/ml, genetic background: ΔmarA
# [21] = 0.94 µg/ml, genetic background: Δrob
# [22] = 0.94 µg/ml, genetic background: wild type
smiles,measurement,setting,value
NC[C@H]1O[C@H](O[C@H]2[C@H](O)[C@@H](O[C@H]3O[C@H](CO)[C@@H](O)[C@H](N)[C@H]3O)[C@H](N)C[C@@H]2N)[C@H](N)C[C@@H]1O [Tobramycin],promoter activity interaction Z-score,[1]; [8],0.275 ± 0.78
same,promoter activity interaction Z-score,[1]; [9],-0.0864 ± 0.66
same,promoter activity interaction Z-score,[1]; [10],-0.374 ± 0.06
same,promoter activity interaction Z-score,[1]; [11],-0.499 ± 0.77
same,promoter activity interaction Z-score,[1]; [12],0.0585 ± 0.16
same,promoter activity interaction Z-score,[1]; [13],-1.02 ± 0.59
same,promoter activity interaction Z-score,[1]; [14],-0.281 ± 0.11
same,promoter activity interaction Z-score,[1]; [15],-0.243 ± 0.067
same,promoter activity interaction Z-score,[1]; [16],0.268 ± 0.32
same,promoter activity interaction Z-score,[1]; [17],0.0843 ± 0.8
same,promoter activity interaction Z-score,[1]; [18],0.184 ± 0.22
same,promoter activity interaction Z-score,[1]; [19],-0.000211 ± 0.53
same,promoter activity interaction Z-score,[2]; [8],-0.211 ± 0.075
same,promoter activity interaction Z-score,[2]; [9],-0.0912 ± 0.16
same,promoter activity interaction Z-score,[2]; [10],-0.0729 ± 0.021
same,promoter activity interaction Z-score,[2]; [11],-0.3 ± 0.41
same,promoter activity interaction Z-score,[2]; [12],-0.379 ± 0.14
same,promoter activity interaction Z-score,[2]; [13],-0.269 ± 0.26
same,promoter activity interaction Z-score,[2]; [14],-0.264 ± 0.11
same,promoter activity interaction Z-score,[2]; [15],-0.0572 ± 0.44
same,promoter activity interaction Z-score,[2]; [16],0.112 ± 0.2
same,promoter activity interaction Z-score,[2]; [17],0.108 ± 0.0063
same,promoter activity interaction Z-score,[2]; [18],0.123 ± 0.14
same,promoter activity interaction Z-score,[2]; [19],0.021 ± 0.34
same,promoter activity interaction Z-score,[3]; [8],0.116 ± 0.093
same,promoter activity interaction Z-score,[3]; [9],-0.103 ± 0.25
same,promoter activity interaction Z-score,[3]; [10],-0.119 ± 0.027
same,promoter activity interaction Z-score,[3]; [11],-0.254 ± 0.025
same,promoter activity interaction Z-score,[3]; [12],0.0087 ± 0.2
same,promoter activity interaction Z-score,[3]; [13],-0.183 ± 0.0032
same,promoter activity interaction Z-score,[3]; [14],-0.106 ± 0.21
same,promoter activity interaction Z-score,[3]; [15],0.447 ± 0.0099
same,promoter activity interaction Z-score,[3]; [16],0.395 ± 0.47
same,promoter activity interaction Z-score,[3]; [17],-0.0629 ± 0.026
same,promoter activity interaction Z-score,[3]; [18],-0.0597 ± 0.061
same,promoter activity interaction Z-score,[3]; [19],-0.0982 ± 0.012
same,promoter activity interaction Z-score,[3]; [20],-0.362
same,promoter activity interaction Z-score,[3]; [21],-0.382
same,promoter activity interaction Z-score,[4]; [8],-0.387 ± 0.068
same,promoter activity interaction Z-score,[4]; [9],-0.3 ± 0.42
same,promoter activity interaction Z-score,[4]; [10],-0.413 ± 0.19
same,promoter activity interaction Z-score,[4]; [11],-0.487 ± 0.17
same,promoter activity interaction Z-score,[4]; [12],-0.622 ± 0.16
same,promoter activity interaction Z-score,[4]; [13],-0.759 ± 0.15
same,promoter activity interaction Z-score,[4]; [14],-0.556 ± 0.035
same,promoter activity interaction Z-score,[4]; [15],-0.0491 ± 0.17
same,promoter activity interaction Z-score,[4]; [16],-0.491 ± 0.36
same,promoter activity interaction Z-score,[4]; [17],-0.148 ± 0.12
same,promoter activity interaction Z-score,[4]; [18],-0.134 ± 0.25
same,promoter activity interaction Z-score,[4]; [19],-0.273 ± 0.14
same,promoter activity interaction Z-score,[5]; [8],0.0204 ± 0.029
same,promoter activity interaction Z-score,[5]; [9],-0.389 ± 0.14
same,promoter activity interaction Z-score,[5]; [10],-0.392 ± 0.68
same,promoter activity interaction Z-score,[5]; [11],-0.688 ± 0.16
same,promoter activity interaction Z-score,[5]; [12],-0.193 ± 0.42
same,promoter activity interaction Z-score,[5]; [13],-0.587 ± 0.68
same,promoter activity interaction Z-score,[5]; [14],-0.421 ± 0.28
same,promoter activity interaction Z-score,[5]; [15],-0.277 ± 0.056
same,promoter activity interaction Z-score,[5]; [16],0.112 ± 0.36
same,promoter activity interaction Z-score,[5]; [17],0.0227 ± 0.29
same,promoter activity interaction Z-score,[5]; [18],-0.0785 ± 0.74
same,promoter activity interaction Z-score,[5]; [19],-0.163 ± 0.8
same,promoter activity interaction Z-score,[5]; [20],-0.438
same,promoter activity interaction Z-score,[6]; [8],-0.268 ± 0.23
same,promoter activity interaction Z-score,[6]; [9],-0.327 ± 0.091
same,promoter activity interaction Z-score,[6]; [10],-0.404 ± 0.1
same,promoter activity interaction Z-score,[6]; [11],-0.552 ± 0.76
same,promoter activity interaction Z-score,[6]; [12],-0.406 ± 0.046
same,promoter activity interaction Z-score,[6]; [13],-0.398 ± 0.089
same,promoter activity interaction Z-score,[6]; [14],-0.3823 ± 0.0022
same,promoter activity interaction Z-score,[6]; [15],-0.224 ± 0.31
same,promoter activity interaction Z-score,[6]; [16],-0.337 ± 0.16
same,promoter activity interaction Z-score,[6]; [17],-0.48 ± 0.096
same,promoter activity interaction Z-score,[6]; [18],-0.274 ± 0.22
same,promoter activity interaction Z-score,[6]; [19],-0.474 ± 0.4
same,promoter activity interaction Z-score,[6]; [22],-0.762
same,promoter activity interaction Z-score,[6]; [21],-0.904
same,promoter activity interaction Z-score,[7]; [8],-0.242 ± 0.84
same,promoter activity interaction Z-score,[7]; [9],-0.0707 ± 0.59
same,promoter activity interaction Z-score,[7]; [10],-0.601 ± 1.1
same,promoter activity interaction Z-score,[7]; [11],-1.14 ± 0.68
same,promoter activity interaction Z-score,[7]; [12],-0.456 ± 0.35
same,promoter activity interaction Z-score,[7]; [13],-1.13 ± 0.17
same,promoter activity interaction Z-score,[7]; [14],-0.0625 ± 1.8
same,promoter activity interaction Z-score,[7]; [15],0.772 ± 0.56
same,promoter activity interaction Z-score,[7]; [16],-0.509 ± 0.71
same,promoter activity interaction Z-score,[7]; [17],-0.277 ± 0.22
same,promoter activity interaction Z-score,[7]; [18],1.06 ± 1.1
same,promoter activity interaction Z-score,[7]; [19],0.0909 ± 0.58
same,promoter activity interaction Z-score,[7]; [22],-0.901 ± 0.46
same,promoter activity interaction Z-score,[7]; [20],-0.459
same,promoter activity interaction Z-score,[7]; [21],-0.895 ± 0.19
same,promoter activity interaction Z-score,"[7]; 0.94 µg/ml, genetic background: ΔsoxS",-0.128 ± 1
